Some test systems named below: SK-MEL-2 melanoma; EKVX NSCLC; SN12C renal; UO-31 renal; TK-10 renal; ACHN renal; CAKI-1 renal; A498 renal; CCRF-CEM leukemia; MOLT-4 leukemia; RPMI-8226 leukemia; OVCAR-8 ovarian; OVCAR-5 ovarian; OVCAR-4 ovarian; SK-OV-3 ovarian; IGROV1 ovarian; OVCAR-3 ovarian; HS 578T breast; NCI/ADR-RES ovarian.
Common to all, as to assay: NCI-60 one-dose screen, 48 h (100 = growth as untreated, 0 = no growth, -100 = all killed)
Holding throughout (details): 10 µM unless noted

The panel holds about 83,000 compounds, 20% with a hit somewhere; the sample as a whole holds those more often.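 Interpretation: 100, growth as untreated; towards 0, rising growth inhibition; 0, no net growth; 0 to -100, cell death. Compounds scoring below 10 were considered active.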 Unmarked numbers belong to inactive results. Calls of active or inactive are those of the source.

`Cc1ccc(-c2cc(-c3cccnc3)[nH]c(=O)c2C#N)cc1`: the growth is 120% with SK-MEL-2 melanoma; 101% in the assay on EKVX NSCLC; 104% with SN12C renal; 84.1% with UO-31 renal; 116% in the assay on TK-10 renal; 103% in the assay with ACHN renal. For the same molecule, the growth in the assay with CAKI-1 renal was 87%; with A498 renal, 82.4%; with CCRF-CEM leukemia, 101%; in the assay on MOLT-4 leukemia, 115%; in the assay on RPMI-8226 leukemia, 101%; in the assay with OVCAR-8 ovarian, 103%. Besides, the growth is 107% with OVCAR-5 ovarian; 103% in the assay on OVCAR-4 ovarian; 114% in the assay on SK-OV-3 ovarian; 106% with IGROV1 ovarian; 106% with OVCAR-3 ovarian; 102% with HS 578T breast. In addition, the growth with NCI/ADR-RES ovarian is 105%.

Regarding `COc1cccc(/C=C/C(=O)c2c(C)nc3ccccc3c2/C=C/c2ccc(C)cc2)c1OC`, the growth with SK-MEL-2 melanoma was 77.2%; in the assay on EKVX NSCLC, 80.8%; with SN12C renal, 52.1%; with UO-31 renal, 54.3%; in the assay with TK-10 renal, 118%; in the assay with ACHN renal, 52.9%. For the same molecule, the growth in the assay with CAKI-1 renal was 57%; in the assay on A498 renal, 73.8%; in the assay with CCRF-CEM leukemia it was 16.6%; with MOLT-4 leukemia it was 11.3%; in the assay on RPMI-8226 leukemia it was 8.55% (active); in the assay with OVCAR-8 ovarian, 49.6%. Also, the growth was 67.5% in the assay with OVCAR-5 ovarian; 56.6% in the assay with OVCAR-4 ovarian; 84.8% with SK-OV-3 ovarian; 36.4% in the assay with IGROV1 ovarian; 52.4% in the assay with OVCAR-3 ovarian; 68.3% in the assay with HS 578T breast. Moreover, the growth in the assay with NCI/ADR-RES ovarian was 40.6%.

`O=C(/C=C/c1c(Cl)nc2sccn12)c1ccc(F)c(F)c1`: the growth with SK-MEL-2 melanoma is 74.7%; with EKVX NSCLC it was 74%; with SN12C renal, 76.5%; with UO-31 renal, 64%; with TK-10 renal it was 91.6%; in the assay with ACHN renal it was 81.1%. For the same molecule, the growth with CAKI-1 renal is 81.2%; in the assay on A498 renal it was 73.6%; in the assay on CCRF-CEM leukemia, 71.7%; in the assay with MOLT-4 leukemia, 66.7%; in the assay with RPMI-8226 leukemia, 55.6%; with OVCAR-8 ovarian, 92.7%. Also, the growth with OVCAR-5 ovarian is 76.2%; in the assay on OVCAR-4 ovarian, 79.4%; with SK-OV-3 ovarian it was 71.3%; in the assay with IGROV1 ovarian, 87.5%; with OVCAR-3 ovarian it was 81.7%; in the assay on HS 578T breast, 73.3%. Besides, in the assay on NCI/ADR-RES ovarian, the growth is 85.6%.

As for `COc1cccc(-c2nc3sccn3c2-c2ccnc(NCCNS(=O)(=O)c3cccc(F)c3)c2)c1`, the growth was 40.8% with SK-MEL-2 melanoma; 38.5% in the assay on EKVX NSCLC; 27.6% in the assay on SN12C renal; 6.44% (active) with UO-31 renal; 51.4% with TK-10 renal; 20.5% with ACHN renal. Moreover, the growth in the assay on CAKI-1 renal was 21.3%; in the assay with A498 renal, 36.6%; in the assay with CCRF-CEM leukemia, 16.5%; in the assay with MOLT-4 leukemia it was 20.2%; in the assay on RPMI-8226 leukemia, -25.3% (active); with OVCAR-8 ovarian, 12.7%. For the same molecule, the growth in the assay on OVCAR-5 ovarian is 71.4%; with OVCAR-4 ovarian it was 21.5%; in the assay with SK-OV-3 ovarian, 45.9%; in the assay with IGROV1 ovarian it was 31.6%; with OVCAR-3 ovarian it was 36.7%; with HS 578T breast it was 27.9%. The growth in the assay on NCI/ADR-RES ovarian was 12.6%.

As for `COc1cc(C2CC(=O)Nc3c2c(C)nn3-c2nc3ccccc3[nH]2)c(OC)c2c1OCO2` (configuration not stated), the growth in the assay on SK-MEL-2 melanoma was 80.7%; in the assay on EKVX NSCLC, 71.7%; in the assay on SN12C renal, 82.2%; in the assay on UO-31 renal, 40.2%; in the assay with TK-10 renal it was 36.4%; in the assay on ACHN renal, 86.2%. In addition, the growth was 40.6% with CAKI-1 renal; 38.8% with A498 renal; 61.7% with CCRF-CEM leukemia; 13.5% with MOLT-4 leukemia; 60.1% in the assay on RPMI-8226 leukemia; 67.9% in the assay with OVCAR-8 ovarian. Also, the growth in the assay with OVCAR-5 ovarian is 105%; in the assay with OVCAR-4 ovarian, 76%; in the assay with SK-OV-3 ovarian, 81.7%; in the assay on IGROV1 ovarian, 63.1%; with OVCAR-3 ovarian it was 68.8%; in the assay with HS 578T breast, 53.1%. Moreover, the growth with NCI/ADR-RES ovarian was 63.2%.

As to `COc1ccc(CNC(=O)C(O)C(Cc2ccccc2)NC(=O)c2[nH]c3ccccc3c(=O)c2C)cc1OC` (configuration not stated), the growth with SK-MEL-2 melanoma is 99.5%; in the assay with EKVX NSCLC it was 99%; in the assay on SN12C renal, 103%; in the assay with UO-31 renal, 98.7%; in the assay with TK-10 renal it was 93.6%; in the assay with ACHN renal, 108%. Also, the growth in the assay with CAKI-1 renal is 99.6%; with A498 renal it was 113%; with CCRF-CEM leukemia, 108%; in the assay on MOLT-4 leukemia it was 99.8%; in the assay on RPMI-8226 leukemia, 111%; in the assay on OVCAR-8 ovarian it was 103%. Besides, the growth with OVCAR-5 ovarian is 98.1%; in the assay with OVCAR-4 ovarian it was 111%; in the assay with SK-OV-3 ovarian it was 103%; in the assay with IGROV1 ovarian, 112%; with OVCAR-3 ovarian it was 111%; with HS 578T breast, 97.4%. Also, the growth with NCI/ADR-RES ovarian is 107%.

Take `O=C(CCCCCCSc1nc(-c2ccccc2)cc(-c2ccc(Cl)cc2)n1)NO`: the growth in the assay with SK-MEL-2 melanoma is 81.3%; in the assay on EKVX NSCLC, 44.5%; in the assay on SN12C renal, 20.7%; in the assay with UO-31 renal it was -2.31% (active); in the assay with TK-10 renal, 21.1%; with ACHN renal it was 4.89% (active). The growth in the assay on CAKI-1 renal was -7.71% (active); with A498 renal it was 24.2%; in the assay with CCRF-CEM leukemia, 0.872% (active); in the assay with MOLT-4 leukemia it was 1.04% (active); in the assay with RPMI-8226 leukemia it was 15.7%; in the assay on OVCAR-8 ovarian, 8.67% (active). The growth was 21.6% with OVCAR-5 ovarian; 41.3% in the assay on OVCAR-4 ovarian; 0.785% (active) with SK-OV-3 ovarian; -19.6% (active) in the assay with IGROV1 ovarian; 25.2% in the assay with OVCAR-3 ovarian; 45.7% in the assay with HS 578T breast. For the same molecule, the growth in the assay on NCI/ADR-RES ovarian is -25.5% (active).

For `CCN1C(=O)N(CC)C2Nn3c(s/c(=C4\C(=O)N(C)c5ccccc54)c3=O)=NC21` (configuration not stated), the growth is 48.2% in the assay with SK-MEL-2 melanoma; 71.2% with EKVX NSCLC; 43.4% in the assay with SN12C renal; 48.6% in the assay on UO-31 renal; 8.83% (active) in the assay with TK-10 renal; 46.9% in the assay on ACHN renal. In addition, the growth with CAKI-1 renal is 36%; in the assay with A498 renal, -2.65% (active); in the assay on CCRF-CEM leukemia, 35.8%; in the assay with MOLT-4 leukemia it was 60.5%; in the assay with RPMI-8226 leukemia, 48.2%; with OVCAR-8 ovarian, 38%. Further, the growth is 53.8% in the assay on OVCAR-5 ovarian; 59.6% in the assay on OVCAR-4 ovarian; 63.4% with SK-OV-3 ovarian; 43.3% in the assay on IGROV1 ovarian; 8.52% (active) in the assay on OVCAR-3 ovarian; 38.3% in the assay with HS 578T breast. Besides, in the assay with NCI/ADR-RES ovarian, the growth was 6.8% (active).

(Values after PubChem BioAssay (NCI).)
